The record followed here is PubChem BioAssay (NCATS).

Holding throughout (assay): Primary qHTS to identify gynecologic anti-cancer compounds using libraries of approved drugs and bioactive compounds (AID 1345084); also: nearly all actives have a fitted effect of over 55% in size
On the technique in general: qHTS replaces the single test concentration by a dilution series.

Experiment [1] concerns CAOV3. Particulars: Gynecologic cancer cell panel viability, ATPlite luminescence, 48 h; series mostly up to 57.5 µM. The procedure, abridged:
(§1)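 Cells, 1,000 per well, were allowed to settle for 16 h at 37 C before compound addition. Five concentrations were tested for 48 h, and viability was read by ATPlite luminescence after 15 min at room temperature.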
In general terms: Cellular ATP, detected with luciferase, serves as a proxy for viable cell number.

Experiment [2] has as its system CASKI. Particulars: Gynecologic cancer cell panel viability, ATPlite luminescence, 48 h; series mostly up to 57.5 µM. An outline of the steps:
as §1

Experiment [3] has as its system Es-2. The following applies: Gynecologic cancer cell panel viability, ATPlite luminescence, 48 h; series mostly up to 57.5 µM. The procedure, abridged:
as §1

The subject of experiment [4] is Hek293T. The following applies: Gynecologic cancer cell panel viability, ATPlite luminescence, 48 h, control line for the selectivity index; series mostly up to 57.5 µM. The procedure, abridged:
as §1

Experiment [5] relates to JEG-3. Particulars: Gynecologic cancer cell panel viability, ATPlite luminescence, 48 h; series mostly up to 57.5 µM. The procedure, abridged:
as §1

The test system of experiment [6] is HeLa. The following applies: Gynecologic cancer cell panel viability, ATPlite luminescence, 48 h; series mostly up to 57.5 µM. An outline of the steps:
as §1

SMILES strings stand for the structures. Results filed as inconclusive are left out. Unmarked numbers belong to inactive results. Active and inactive are the calls of the source. Calls follow the shape of the dose curve; as a rule, active = well fitted cell-killing curve with a large enough effect; inconclusive = small, poorly fitted or top-dose-only effect, or effect the other way; inactive = flat fitted curve, though single readings scatter.
% is scaled to controls: 0 for no effect and ±100 for the full control effect; potency is read from the fitted curve at half-maximal effect.

As to `OC1C=C2C3CN(Cc4cc5c(cc43)OCO5)C2CC1O` (configuration not stated), the Potency entry in experiment [1], in experiment [2] and in experiment [5] was “inactive” in each case. For the same compound, the Potency in experiment [3] is 25.1 µM (active); in experiment [4] it was 8.91 µM (active).

As for `CNC1CN(c2ccc3c(=O)c(C(=O)O)cn(-c4nccs4)c3n2)CC1OC` (configuration not stated), the activity change, negative = cytotoxicity was -13% [at 11.6 µM] in experiment [1], -25.3% [at 11.6 µM] in experiment [2], -22.6% [at 11.6 µM] in experiment [6] and -9.7% [at 11.6 µM] in experiment [5].

Turning to `CC(=O)NC(C)c1cnc(-c2cnc(Oc3ccc(OC(C)C)cc3)s2)s1` (configuration not stated), the Potency result in experiment [1], in experiment [2], in experiment [6], in experiment [4] and in experiment [5] was “inactive” throughout.

In the case of `COc1ccc(Oc2c(Cl)cnn(-c3cc(C)cc(C)c3)c2=O)cc1`, the Potency in experiment [1] is 28.2 µM (active). In addition, the Potency entry in experiment [3], in experiment [6] and in experiment [4] was “inactive” in each case.

With `CNS(=O)(=O)c1ccccc1Nc1nc(Nc2ccc(N3CCN(C)CC3)cc2OC)ncc1Br`, the Potency is 2.24 µM (active) in experiment [1], 7.94 µM (active) in experiment [2] and 14.1 µM (active) in experiment [4].

On to `Cc1[nH]c2ccc(F)cc2c1-c1nc2c3cccnc3c3ncccc3c2[nH]1`, for which the Potency was 3.98 µM (active) in experiment [1] and 14.1 µM (active) in experiment [3]. Moreover, the Potency entry in experiment [6] and in experiment [5] was “inactive” each time.

Regarding `CS/C=C/C(=O)O[C@@H]1CCC2=CC(=O)C(=C(C)C)C[C@]2(C)[C@H]1C`, the Potency entry in experiment [1], in experiment [3], in experiment [6], in experiment [4] and in experiment [5] was “inactive” throughout.

As to `CC(C)S(=O)(=O)NC[C@H](C)c1ccc(-c2ccc(CCNS(C)(=O)=O)cc2)cc1`, the Potency result in experiment [1], in experiment [3], in experiment [6] and in experiment [5] was “inactive” throughout. For the same compound, the Potency in experiment [4] is 8.91 µM (active).

Turning to `N#CSc1cc(SC#N)c(N)nc1N`, the activity change, negative = cytotoxicity was -3.29% [at 11.6 µM] in experiment [1], 10.8% [at 11.6 µM] in experiment [2], -2.58% [at 11.6 µM] in experiment [6] and 10.3% [at 11.6 µM] in experiment [5].

On to `C/C=C/C=C/C=C/C(=O)O[C@@H]1C=C2COC(=O)[C@]2(O)[C@@]2(C)CCCC(C)(C)[C@H]12`, for which the Potency entry in experiment [1], in experiment [3], in experiment [6], in experiment [4] and in experiment [5] was “inactive” each time.

With `CC(C)(O)C(=O)N1CCN(c2ccc(C(F)(F)F)c(C3=C(c4c[nH]c5ccccc45)C(=O)NC3=O)c2)CC1`, the Potency entry in experiment [1], in experiment [2], in experiment [3] and in experiment [4] was “inactive” each time.

Consider `CCC(C)C(=O)OC1C(C)C2(O)C(C=C(CO)CC3(O)C(=O)C(C)=CC32)C2C(C)(C)C12OC(=O)C(C)C` (configuration not stated), for which the Potency result in experiment [1], in experiment [2], in experiment [6], in experiment [4] and in experiment [5] was “inactive” each time.

On to `Cc1nc(-c2cn3c(n2)-c2ccc(-c4cnn(C(C)(C)C(N)=O)c4)cc2OCC3)n(C(C)C)n1`, for which the Potency was 35.5 µM (active) in experiment [1] and 15.8 µM (active) in experiment [4]. The Potency entry in experiment [3] and in experiment [6] was “inactive” throughout.

On to `COc1ccc(CNc2nc(N(CCO)CCO)nc3c2ncn3C(C)C)cc1`, for which the Potency result in experiment [1] was “inactive”. The Potency in experiment [3] is 22.4 µM (active).

Regarding `COc1cc(/C=C2\CCCN([C@@H](C)c3ccc(F)cc3)C2=O)ccc1-n1cnc(C)c1`, the Potency result in experiment [1], in experiment [2], in experiment [6] and in experiment [5] was “inactive” in each case.

Take `CNc1ccc([N+](=O)[O-])c(Nc2ccc3[nH]ncc3c2)n1`: the Potency entry in experiment [1], in experiment [2] and in experiment [5] was “inactive” each time. The Potency in experiment [6] is 25.1 µM (active).
